# Only some compounds are listed: those with a hit (about 4% of all), similar ones and a draw of the others.
# Casp1 inh: blocks human caspase-1 allosterically or competitively; Caspase-1 enzyme, Ac-WEHD-AFC fluorogenic rate; AID 900; 0.03% of 75,000 active; P29466; Potency, µM (doses to about 57.5 µM), inactives show at the highest dose activity change, negative = inhibition, usual class: inhibitors;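 note: plate controls were vehicle for no effect and no substrate for full effect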
# Caspase-7 inhib: caspase-7 (human) inhibition, allosteric or competitive. P55210. recombinant caspase-7, Ac-DEVD-AFC fluorescence rate. Potency, µM (doses to about 57.5 µM), inactives show at the top dose activity change, negative = inhibition, usual class: inhibitors. 0.02% of 75,000 active; active = well fitted inhibition curve with a large enough effect in the main read-out, with a control signal flat, not every such curve was filed as active; inconclusive = small, poorly fitted or top-dose-only effect, or a change in a side signal; note: % of control where 0% means no effect
# TSHR agonist: agonists of human thyroid stimulating hormone receptor; P16473; HEK293-CNG-TSHR cells (CNG channel as cAMP sensor), membrane potential dye, cAMP; Potency, µM (series often up to 57.1 µM), for inactives: at the highest dose activation, most hits filed as activators; 0.48% of 73,000 active; AID 926; active = well fitted activation curve with a large enough effect in the main read-out, with a control signal flat, not every such curve was filed as active; inconclusive = small, poorly fitted or top-dose-only effect, or a change in a side signal; inactive = no such curve, though single readings can be large or run the other way; % of control where 0% means no effect;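 note: the control signal comes from parental cells without the receptor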
#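 cAMP rise detected as CNG-channel membrane depolarization by fluorescent dye (emission 590 nm), 30 min after compound, following 60 min dye loading containing 100 uM RO 20-1724 at room temperature. Cells: TSHR/CNG HEK 293, with parental CNG HEK 293 as control.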
# HEK293 cAMP cs: raises cAMP in parental HEK293 cells, TSHR agonist counter-screen | 2.5% of 73,000 active | Potency, µM (doses to about 57.1 µM), without a hit: at the top dose activation, most hits filed as activators | parental HEK293 CNG cAMP sensor, membrane potential fluorescence; note: % of control where 0% means no effect; nearly all actives have a fitted effect of over 55% in size
#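 Parental HEK 293 cells stably expressing a modified CNG channel (no TSHR) report cAMP rise as membrane depolarization. Membrane potential dye with 100 uM RO 20-1724 was loaded for 60 min at room temperature, then compound added for 30 min; fluorescence read at 590 nm.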
# Bst PK mod: alters activity of Bacillus stearothermophilus pyruvate kinase; purified pyruvate kinase, luminescence ATP production; ribose 5-phosphate activator present at AC10; AID 361; Potency, µM; 1.2% of 51,000 active; in the data active = potency below about 11 µM; inconclusive = mostly about 12 µM to 25 µM;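 the screen sought inhibitors and activators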;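 note: scaled between full activation by ribose 5 phosphate and full inhibition by luteolin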
# GBA activity: human lysosomal glucosylceramidase modulation | purified enzyme, resorufin glucoside fluorescence (screen aimed at inhibitors), 20 min | Potency, µM | 1.1% of 48,000 active | AID 360; in the data active = potency below about 15 µM; inconclusive = mostly about 16 µM to 33 µM;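 note: the screen sought inhibitors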
# Target sequence (P04062 whole entry, looked up): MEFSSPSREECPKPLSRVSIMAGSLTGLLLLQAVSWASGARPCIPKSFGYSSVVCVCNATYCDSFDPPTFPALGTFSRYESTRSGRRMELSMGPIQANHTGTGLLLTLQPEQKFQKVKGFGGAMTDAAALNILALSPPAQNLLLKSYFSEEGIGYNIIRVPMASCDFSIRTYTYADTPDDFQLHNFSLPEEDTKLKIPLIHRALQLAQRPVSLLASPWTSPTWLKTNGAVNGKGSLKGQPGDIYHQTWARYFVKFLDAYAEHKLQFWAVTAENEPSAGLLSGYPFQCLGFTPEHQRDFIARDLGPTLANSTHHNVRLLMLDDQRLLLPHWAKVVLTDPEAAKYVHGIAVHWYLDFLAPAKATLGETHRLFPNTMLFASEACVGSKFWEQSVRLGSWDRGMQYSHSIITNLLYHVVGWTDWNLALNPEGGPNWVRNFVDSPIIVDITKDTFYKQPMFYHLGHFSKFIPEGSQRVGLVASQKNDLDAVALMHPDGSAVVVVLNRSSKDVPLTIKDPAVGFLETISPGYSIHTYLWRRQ
#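 Compounds titrated against 0.2 nM normal enzyme, 30 uM resorufin beta-D-glucopyranoside substrate, citrate/phosphate buffer with taurocholate and tween-20, pH 5.9. Reaction ran 20 min at room temperature; fluorescence (Ex 548/Em 600) gave AC50.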
# Starred values were filed as active, the others as inactive; i = inactive; ? = inconclusive; · = not tested or not shown; [ ] = another dose, or the depositor's remark. Unless noted, calls come from the whole dose curve; as a rule, active = well fitted curve in the direction sought with a large enough effect; inconclusive = small, poorly fitted or top-dose-only effect, or another doubt; inactive = no such curve, though single readings can be large; an effect the other way counts as inactive or inconclusive. Potency is the fitted concentration of half-maximal effect.
SMILES,Casp1 inh,Caspase-7 inhib,TSHR agonist,HEK293 cAMP cs,Bst PK mod,GBA activity
CCOC(=O)c1cnc(-n2nc(C)cc2C)nc1N1CCOCC1,-1%,1%,10%,1%,·,>77
O=C(Nc1cccc(-c2nnc(-c3ccccc3)o2)c1)C1CCCCC1,4%,-1%,?,?,>57,>77
CCOc1ccccc1OCc1nn2c(-c3ccc(C)cc3)nnc2s1,-1%,-2%,?,25µM*,?,>77
CO[C@@H]1COC(=O)CCC[C@@H](C)[C@H](OC)COC(=O)[C@H](Cc2ccccc2)NC(=O)C/C=C\[C@H]1C,-9%[11.5 µM],0%[11.5 µM],2%[11.4 µM],20%[11.4 µM],·,·
C=CCOC(=O)C1=C(C)NC(SC)=C(C#N)C1c1ccc(OCC)cc1 (stereo unspecified),·,-27%,0.5µM*,15%,>57,?
Cc1c2c(nc3c(C)cccc13)OC(C)C2 (stereo unspecified),-3%,0%,?,25µM*,>57,>77
Cc1n[nH]c(C)c1S(=O)(=O)N1CCCC(C(=O)NC2CCCCC2)C1 (stereo unspecified),-2%,0%,?,10µM*,·,·
O=C(c1ccc2c(c1)OCO2)N1CCCC(c2ccccc2)C1 (stereo unspecified),-3%,1%,?,10µM*,>57,>77
CCCOn1nnnc1-c1ccccc1,-2%,0%,2%,0%,>57,>77
N[C@@H](CSC1(c2ccc(Cl)cc2)c2ccccc2-c2ccccc21)C(=O)O,1%[11.5 µM],-4%[11.5 µM],11%[11.4 µM],6%[11.4 µM],·,·
CC1CCN(C(c2ccccc2)c2nnnn2C(C)(C)C)CC1 (stereo unspecified),-1%,1%,?,20µM*,>57,>77
c1ccc(OCc2nn3c(-c4ccncc4)nnc3s2)cc1,-1%,-1%,24%,7%,>57,>77
COC(=O)[C@@]1(Cc2ccccc2)[C@H]2c3cc(C(=O)N(C)C)n(Cc4ccccn4)c3C[C@H]2CN1C(=O)c1ccccc1,-4%,-4%,?,?,·,·
Cc1cc(C)c2nc(N3CCN(C)CC3)c(C#N)cc2c1,-12%,-7%,?,13µM*,·,?
CN(C)c1nc(Oc2ccc(C(=O)OCC(=O)Nc3ccccc3)cc2)nc(N(C)C)n1,-4%,-2%,?,3.2µM*,·,·
CCC(C)(C)n1nnnc1C(c1ccc(C)cc1)N1CCCC1 (stereo unspecified),3%,0%,?,25µM*,>57,>77
O=c1[nH]ncc2c3ccccc3n(Cc3ccc(F)cc3)c12,2%,-1%,16µM*,5%,·,·
COc1cc(-c2nnc(SCC(=O)c3cc(C)n(CC4CCCO4)c3C)o2)cc(OC)c1OC (stereo unspecified),-2%,-6%,18%,5%,>57,13*
C=CCn1c(SCC(=O)c2ccccc2)nnc1-c1cc2ccccc2o1,-8%,0%,?,32µM*,>57,>77
Oc1ccc(Cc2cc(Cl)cc(Cl)c2O)cc1Cl,-2%[11.5 µM],-3%[11.5 µM],-3%[11.4 µM],-7%[11.4 µM],·,·
N#Cc1nc(COc2ccccc2)oc1N1CCN(Cc2ccccc2)CC1,-1%,-4%,?,13µM*,>57,>77
COC(=O)CSc1nnc(-c2cccs2)n1-c1ccc(Cl)cc1,0%,-1%,17%,23%,>57,·
CCOC(=O)C1CCN(c2nc(-c3ccccc3)nc3c2oc2ccccc23)CC1,-2%,-2%,·,20%,i,7.4*
Nc1nc(CN2CCN(c3ccccc3)CC2)nc(N2CCCc3ccccc32)n1,-1%,-3%,?,?,>57,?
CCSc1nnc(NC(=O)c2ccccc2)s1,0%,2%,4%,-7%,·,·
SMILES,Casp1 inh,Caspase-7 inhib,TSHR agonist,HEK293 cAMP cs,Bst PK mod,GBA activity
Cc1ccc(C(=N)c2ccccc2Cc2cccc3ccccc23)c2ccccc12,1%[11.5 µM],-1%[11.5 µM],3%[11.4 µM],9%[11.4 µM],·,·
CCN(CC)C[C@@H](O)c1ccc2ccc3ccccc3c2c1,-1%[11.5 µM],1%[11.5 µM],8%[11.4 µM],10%[11.4 µM],·,·
COc1ccc(CN(CCN(C)C)Cc2ccccc2)c(OC)c1,-4%,1%,?,13µM*,>57,·
Cc1ccnc(Nc2nc(-c3c(C)nc4sccn34)cs2)c1,-4%,-2%,-16%,-14%,11*,>77
CCOC(=O)CCc1c(C)c2ccc(OC(C)C(=O)OCC)c(C)c2oc1=O (stereo unspecified),-2%,-5%,?,20µM*,>57,?
COc1ccccc1CNc1cc(-c2ccccc2Cl)ncn1,-4%,-4%,?,16µM*,·,·
CCOC(=O)OCC1OC(C#Cc2ccccc2)C=CC1OC(=O)OCC (stereo unspecified),?,-1%[11.5 µM],0%[11.4 µM],-2%[11.4 µM],·,·
O=C(c1ccco1)N1CCC2(CC1)CN(c1cccc(-c3ccccc3)c1)C2,-4%,-3%,2%,21%,·,·
CCCCCCCCCCCCCCC/C=C\[C@H](O)[C@@H](NC(=O)CCCCCCCCCCCCC)OC (tested in a mixture with another compound),5%,2%,5%,5%,·,·
CCN(CC)CCNC(=O)c1ccc(Cc2nc3ccccc3[nH]2)cc1,-4%,2%,16%,-18%,·,·
CNC(=O)c1cc2ccccc2o1,·,·,·,·,>26,·
COc1ccc(-c2cc3ccccc3n2CC(O)CNC(CO)(CO)CO)cc1 (stereo unspecified),-1%,2%,-7%,-3%,>11,14*
CCn1c(C)nc2cc(-c3nnc(-c4c(-c5ccccc5)noc4C)o3)ccc21,-2%,-3%,?,20µM*,>57,>77
c1ccc(-c2nc3nc4ccccc4nc3n2Cc2ccco2)cc1,-9%,-8%,?,10µM*,>57,>77
NC(=S)NCCC[C@@H](N)C(=O)O,3%,-3%,3%,-9%,·,·
Cc1cc(C)nc(N2CCN(c3nc(C)nc4c3oc3ccccc34)CC2)n1,0%,-1%,14%,5%,>57,>77
CCC(c1nnnn1CCc1ccccc1)N(Cc1ccco1)Cc1cc2cc(C)cc(C)c2[nH]c1=O (stereo unspecified),?,-18%,?,13µM*,>57,>77
COc1ccc(CNc2ccnc(-c3ccccc3OC)n2)c(OC)c1,-3%,0%,·,27%,·,·
CC[C@]1(O)C[C@H]2CN(CCc3c([nH]c4ccccc34)[C@](C(=O)OC)(c3cc4c(cc3OC)N(C=O)[C@H]3[C@@](O)(C(=O)OC)[C@H](OC(C)=O)[C@@]5(CC)C=CCN6CC[C@]43[C@H]65)C2)C1,3%,0%,8%,15%,·,·
COC(=O)c1ccccc1NC(=O)c1cc(OC)cc(OC)c1,-4%,-4%,?,25µM*,>57,·
N#Cc1nc(-c2ccc(OCc3ccc(Cl)cc3)cc2)oc1N1CCC(C(N)=O)CC1,-2%,-2%,4%,6%,0.078*,>77
CCOC(=O)CCN1CCN(C(=O)c2ccc(-n3c(=O)c(=O)[nH]c4ccccc43)cc2)CC1,-2%,-1%,-1%,-4%,·,·
C[C@@H]1NCC[C@H](CC(=O)O)[C@H]1CC(=O)O,3%[11.5 µM],1%[11.5 µM],-8%[11.4 µM],1%[11.4 µM],·,·
